# From PubChem BioAssay (NCATS)
# Results filed as inconclusive are left out. A call without a number means that no potency is given here. Unmarked numbers belong to inactive results. Active and inactive are the calls of the source. Unless noted, calls follow the shape of the dose curve; as a rule, active = well fitted curve in the direction sought with a large enough effect; inconclusive = small, poorly fitted or top-dose-only effect, or another doubt; inactive = no such curve, though single readings can be large; an effect the other way counts as inactive or inconclusive.
# Assays:
# [1] = Cell Viability - Hek293 (AID 427;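 active = compounds whose dose-response curve shows a full or clear partial loss of cell viability, called from curve shape rather than a numeric limit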;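 also: potency is read from the fitted curve at half-maximal effect; cells exposed to compound for 40 hours at 37 °C before reading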); conditions: qHTS
# Procedure, shortened: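 AC50 values derive from Hill-modelled concentration-response of ATP-based luminescence, normalized between DMSO-only and 100 uM tamoxifen controls. Cells were exposed in complete culture medium for 40 hr at 37 °C before detection.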
# [2] = Cell Viability - SK-N-SH (AID 435; calls by dose curve;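 also: potency is read from the fitted curve at half-maximal effect; compound exposure lasted 40 h at 37 °C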); conditions: SK-N-SH neuroblastoma cell viability qHTS
# Procedure, shortened: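 Human neuroblastoma line, 40 h exposure at 37 °C, ATP quantified via luciferase luminescence; DMSO and 100 uM tamoxifen define 0 and 100% inhibition for AC50 fitting.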
# [3] = Cell Viability - LYMP2-011 (AID 969); conditions: LYMP2-011 lymphoblastoid cells viability; series mostly up to 92.2 µM;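 also: cells exposed to compound for 24 hours; nearly all actives have a fitted effect of over 60% in size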
# Procedure, shortened: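 2500 cells/well, 5 hr 37 C; compound added, 24 hr 37 C; CellTiter-Glo 30 min RT; luminescence. qHTS concentration-response, Hill-equation AC50. Tetraoctylammonium bromide positive control.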
# [4] = Cell Viability - LYMP2-023 (AID 975); conditions: LYMP2-023 lymphoblastoid cell viability; series mostly up to 92.2 µM;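 also: cellular ATP measured by luciferase luminescence as viability proxy; cells exposed to compound for 24 hours at 37 °C; nearly all actives have a fitted effect of over 55% in size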
# Procedure, shortened: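 2500 cells/well, 5 hr 37 C; cpd 24 hr 37 C; CellTiter-Glo, 30 min RT; luminescence. qHTS conc-response, Hill fit -> AC50. Pos ctrl tetraoctylammonium bromide.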
# [5] = Cell Viability - LYMP2-025 (AID 976); conditions: LYMP2-025 lymphoblastoid cell viability; series mostly up to 92.2 µM;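 also: cells exposed to compound for 24 h at 37 °C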
# Procedure, shortened: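 Seed 2500 LYMP2-025 cells/well; 5 hr at 37 C; add compound; 24 hr at 37 C; add CellTiter-Glo; 30 min RT; read luminescence. AC50 from Hill-modelled concentration-response.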
# [6] = Cell Viability - LYMP2-007 (AID 979); conditions: LYMP2-007 lymphoblastoid cell viability; series mostly up to 92.2 µM;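 also: cells exposed to compound for 24 h before reading; nearly all actives have a fitted effect of over 60% in size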; also: potency is read from the fitted curve at half-maximal effect
# Procedure, shortened: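 Luminescent ATP signal (CellTiter-Glo) serves as the viability read-out after 24 hr compound treatment of lymphoblastoid cells in complete medium at 37 C. Concentration-response data were fitted to the Hill equation to give AC50 values.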
# [7] = Cell Viability - LYMP2-008 (AID 980); conditions: LYMP2-008 lymphoblastoid cell viability, qHTS; series mostly up to 92.2 µM;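 also: cells exposed to compound for 24 h at 37 °C; nearly all actives have a fitted effect of over 60% in size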
# Procedure, shortened: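 qHTS, human lymphoblastoid line, 2500 cells/well; 5 hr preincubation, 24 hr compound, 37 C. CellTiter-Glo ATP luminescence. AC50 via Hill equation. Tetraoctylammonium bromide positive control.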
# [8] = Cell Viability - LYMP2-014 (AID 983); conditions: LYMP2-014 lymphoblastoid cells, viability qHTS; series mostly up to 92.2 µM;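 also: cells exposed to compound for 24 h at 37 °C; nearly all actives have a fitted effect of over 50% in size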
# Procedure, shortened: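 Luminescent ATP signal (CellTiter-Glo, 30 min at room temperature) serves as the viability read-out after 24 hr compound exposure at 37 C. Cells were seeded at 2500 per well and settled 5 hr beforehand.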
# [9] = target: Bile acid receptor (Homo sapiens) (UniProt Q96RI1); assay: qHTS assay for small molecule antagonists of farnesoid X receptor signaling (AID 588526; calls by dose curve; also: potency is read from the fitted curve at half-maximal effect); conditions: HEK293T FXR-UAS-bla, beta-lactamase ratio, antagonist mode; series mostly up to 76.7 µM
# Procedure, shortened: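 Antagonist mode: titrated compounds tested against chenodeoxycholic acid stimulation (normalized to 50 uM CDCA and DMSO) in GeneBLAzer HEK293T cells for 16 h. Beta-lactamase read by CCF4 fluorescence; IC50 from Hill fits.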
# [10] = target: Glucocorticoid receptor (Homo sapiens) (UniProt P04150); assay: qHTS assay for small molecule antagonists of glucocorticoid receptor signaling (AID 588533; active = well fitted inhibition curve with a large enough effect in the signal ratio, with a control signal flat, not every such curve was filed as active; the % refers to the signal ratio); conditions: HeLa MMTV-bla, GRE beta-lactamase ratio, antagonist mode, 18 h; series mostly up to 76.8 µM
# Procedure, shortened: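 Antagonist-mode qHTS: compound titrations added to GRE-bla HeLa cells, then dexamethasone 2 nM final; 18 h, 37 C. CCF4 FRET fluorescence normalized to dexamethasone and DMSO; IC50 from Hill fit.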
# [11] = target: Vitamin D3 receptor (Homo sapiens) (UniProt P11473); assay: qHTS assay for small molecule antagonists of vitamin D receptor signaling (AID 588541; calls by dose curve;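 also: receptor activated by calcitriol during compound treatment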); conditions: HEK293T VDR-UAS-bla, beta-lactamase ratio, antagonist mode; series mostly up to 76.7 µM
# Procedure, shortened: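 VDR-UAS-bla HEK293T cells in 2% charcoal-stripped FBS were stimulated with 1-alpha,25-dihydroxyvitamin D3 (3 nM final) plus compound for 16 h at 37 C. The beta-lactamase CCF4 readout was normalized to 50 nM agonist and DMSO, and Hill fits gave IC50.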
# [12] = MultiTox-Fluor Cytotoxicity Assay - LYMP1-001 - Dead Cells (AID 946); conditions: LYMP1-001 lymphoblastoid cells, dead-cell protease fluorescence; series mostly up to 92.2 µM; also: potency is read from the fitted curve at half-maximal effect
# Procedure, shortened: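 In this qHTS, 15 uM tetraoctylammonium bromide defined 100% and DMSO defined basal activity. Lymphoblastoid cells (LYMP1-001, 2500 per well) received compound for 16 hr at 37 C before a fluorogenic dead-cell substrate readout at 485/520 nm.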
# [13] = Cell Viability - LYMP2-009 (AID 968); conditions: LYMP2-009 lymphoblastoid cell viability; series mostly up to 92.2 µM;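 also: cells exposed to compound for 24 h at 37 °C; nearly all actives have a fitted effect of over 55% in size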
# [14] = Cell Viability - LYMP1-002 - Assay at 40 hr (AID 994); conditions: LYMP1-002 lymphoblastoid cell viability; series mostly up to 92.2 µM; also: nearly all actives have a fitted effect of over 60% in size
# Procedure, shortened: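 Luminescent ATP signal served as the viability readout, with decreases taken as toxicity. Cells were treated with compounds across a concentration range for 40 hours at 37 C, and AC50 values came from standard Hill modeling.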
# [15] = target: Estrogen receptor (Homo sapiens) (UniProt P03372); assay: qHTS assay for small molecule agonists of estrogen receptor alpha signaling (AID 588514; calls by dose curve; also: nearly all actives have a fitted effect of over 70% in size); conditions: ER-alpha-UAS-bla HEK293, beta-lactamase ratio, 18 h; series mostly up to 76.8 µM
# Procedure, shortened: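 Cells were plated at 5000/well, incubated 4 hrs at 37 C, dosed with compound titration series, incubated 18 hrs at 37 C, loaded with CCF4 dye for 2 hrs at RT, then fluorescence was read.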
# [16] = target: Voltage-gated inwardly rectifying potassium channel KCNH2 (Homo sapiens) (UniProt Q12809); assay: qHTS Assay for Small Molecule Inhibitors of the Human hERG Channel Activity (AID 588834); conditions: U2OS BacMam hERG, FluxOR thallium flux fluorescence; series mostly up to 92.2 µM;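 also: top concentration of the series differs between compounds; lower thallium flux fluorescence means stronger hERG block; nearly all actives have a fitted effect of over 50% in size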
# Procedure, shortened: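 Blockade is seen as reduced FluxOR thallium-flux fluorescence in U2OS cells expressing hERG from a BacMam construct, in Opti-MEM with 2% FCS. Concentration-response data fitted to the Hill equation for AC50.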
# [17] = target: Vitamin D3 receptor (Homo sapiens) (UniProt P11473); assay: qHTS assay for small molecule agonists of vitamin D receptor signaling (AID 588543; calls by dose curve); conditions: HEK293T VDR-UAS-bla, beta-lactamase ratio, 16 h; series mostly up to 76.8 µM
# Procedure, shortened: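 Measured: β-lactamase reporter activity (CCF4, 405 nm excitation, 460/530 nm emission) in HEK293T VDR-UAS-bla cells after 16 h compound exposure at 37 °C. Normalization against 50 nM 1α,25-dihydroxyvitamin D3 and DMSO; Hill-fit EC50.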
# [18] = target: Tumor necrosis factor (Homo sapiens) (UniProt P01375); assay: qHTS assay to identify small molecules that stimulate Tumor Necrosis Factor-alpha (TNF-alpha) secretion (AID 651757; active = well fitted curve in the direction sought with a large enough effect in the signal ratio; the % refers to the signal ratio); conditions: Human cells, HTRF 665/615 ratio; series mostly up to 92.2 µM
# Procedure, shortened: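 Read-out is HTRF, a TR-FRET sandwich of cryptate- and XL665-labeled anti-TNF-alpha antibodies detecting cytokine secreted by THP-1 cells. Cells had been incubated with test compounds at 37 C for 17 hrs beforehand.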
# Bile acid receptor (Homo sapiens), sequence (Q96RI1 whole entry, looked up): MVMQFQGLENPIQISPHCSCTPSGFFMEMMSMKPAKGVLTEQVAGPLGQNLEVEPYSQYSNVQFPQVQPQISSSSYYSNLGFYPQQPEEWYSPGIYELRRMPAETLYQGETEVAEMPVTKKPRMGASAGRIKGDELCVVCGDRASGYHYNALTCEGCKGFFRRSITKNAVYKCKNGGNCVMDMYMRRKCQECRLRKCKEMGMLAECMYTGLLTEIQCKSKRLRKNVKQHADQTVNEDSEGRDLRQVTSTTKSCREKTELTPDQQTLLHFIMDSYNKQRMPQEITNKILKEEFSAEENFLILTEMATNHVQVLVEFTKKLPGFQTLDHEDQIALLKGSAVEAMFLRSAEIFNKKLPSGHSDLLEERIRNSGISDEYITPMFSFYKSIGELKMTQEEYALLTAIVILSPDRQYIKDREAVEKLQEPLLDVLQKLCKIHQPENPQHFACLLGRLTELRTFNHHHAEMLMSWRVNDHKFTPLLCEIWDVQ
# Estrogen receptor (Homo sapiens), sequence (P03372 whole entry, looked up): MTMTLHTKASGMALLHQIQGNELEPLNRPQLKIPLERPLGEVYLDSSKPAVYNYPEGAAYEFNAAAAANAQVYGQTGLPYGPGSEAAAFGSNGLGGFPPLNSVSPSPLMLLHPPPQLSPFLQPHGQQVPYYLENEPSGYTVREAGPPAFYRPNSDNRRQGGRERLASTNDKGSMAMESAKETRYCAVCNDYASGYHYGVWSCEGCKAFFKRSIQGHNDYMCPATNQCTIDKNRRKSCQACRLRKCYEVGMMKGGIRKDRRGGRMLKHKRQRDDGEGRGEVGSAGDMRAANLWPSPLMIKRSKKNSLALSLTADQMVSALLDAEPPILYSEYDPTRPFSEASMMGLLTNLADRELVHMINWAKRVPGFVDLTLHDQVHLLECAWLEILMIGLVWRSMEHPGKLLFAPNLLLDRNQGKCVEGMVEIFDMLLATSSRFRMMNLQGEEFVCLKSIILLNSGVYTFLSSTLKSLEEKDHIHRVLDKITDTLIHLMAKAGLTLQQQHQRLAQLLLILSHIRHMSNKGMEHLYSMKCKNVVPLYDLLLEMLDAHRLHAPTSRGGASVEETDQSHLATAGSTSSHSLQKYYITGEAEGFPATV
# Vitamin D3 receptor (Homo sapiens), sequence (P11473 whole entry, looked up): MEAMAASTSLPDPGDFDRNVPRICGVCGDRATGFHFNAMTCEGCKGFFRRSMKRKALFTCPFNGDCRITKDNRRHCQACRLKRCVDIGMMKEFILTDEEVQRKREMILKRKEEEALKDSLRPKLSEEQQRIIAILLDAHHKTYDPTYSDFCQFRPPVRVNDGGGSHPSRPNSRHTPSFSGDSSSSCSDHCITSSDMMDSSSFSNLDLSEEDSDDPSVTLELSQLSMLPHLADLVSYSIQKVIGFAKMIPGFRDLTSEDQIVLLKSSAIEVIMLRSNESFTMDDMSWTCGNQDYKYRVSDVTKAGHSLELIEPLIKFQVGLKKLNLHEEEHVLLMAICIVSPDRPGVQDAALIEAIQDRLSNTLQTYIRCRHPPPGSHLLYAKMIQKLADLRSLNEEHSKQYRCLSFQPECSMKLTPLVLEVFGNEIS
# Voltage-gated inwardly rectifying potassium channel KCNH2 (Homo sapiens), sequence (Q12809 whole entry, looked up): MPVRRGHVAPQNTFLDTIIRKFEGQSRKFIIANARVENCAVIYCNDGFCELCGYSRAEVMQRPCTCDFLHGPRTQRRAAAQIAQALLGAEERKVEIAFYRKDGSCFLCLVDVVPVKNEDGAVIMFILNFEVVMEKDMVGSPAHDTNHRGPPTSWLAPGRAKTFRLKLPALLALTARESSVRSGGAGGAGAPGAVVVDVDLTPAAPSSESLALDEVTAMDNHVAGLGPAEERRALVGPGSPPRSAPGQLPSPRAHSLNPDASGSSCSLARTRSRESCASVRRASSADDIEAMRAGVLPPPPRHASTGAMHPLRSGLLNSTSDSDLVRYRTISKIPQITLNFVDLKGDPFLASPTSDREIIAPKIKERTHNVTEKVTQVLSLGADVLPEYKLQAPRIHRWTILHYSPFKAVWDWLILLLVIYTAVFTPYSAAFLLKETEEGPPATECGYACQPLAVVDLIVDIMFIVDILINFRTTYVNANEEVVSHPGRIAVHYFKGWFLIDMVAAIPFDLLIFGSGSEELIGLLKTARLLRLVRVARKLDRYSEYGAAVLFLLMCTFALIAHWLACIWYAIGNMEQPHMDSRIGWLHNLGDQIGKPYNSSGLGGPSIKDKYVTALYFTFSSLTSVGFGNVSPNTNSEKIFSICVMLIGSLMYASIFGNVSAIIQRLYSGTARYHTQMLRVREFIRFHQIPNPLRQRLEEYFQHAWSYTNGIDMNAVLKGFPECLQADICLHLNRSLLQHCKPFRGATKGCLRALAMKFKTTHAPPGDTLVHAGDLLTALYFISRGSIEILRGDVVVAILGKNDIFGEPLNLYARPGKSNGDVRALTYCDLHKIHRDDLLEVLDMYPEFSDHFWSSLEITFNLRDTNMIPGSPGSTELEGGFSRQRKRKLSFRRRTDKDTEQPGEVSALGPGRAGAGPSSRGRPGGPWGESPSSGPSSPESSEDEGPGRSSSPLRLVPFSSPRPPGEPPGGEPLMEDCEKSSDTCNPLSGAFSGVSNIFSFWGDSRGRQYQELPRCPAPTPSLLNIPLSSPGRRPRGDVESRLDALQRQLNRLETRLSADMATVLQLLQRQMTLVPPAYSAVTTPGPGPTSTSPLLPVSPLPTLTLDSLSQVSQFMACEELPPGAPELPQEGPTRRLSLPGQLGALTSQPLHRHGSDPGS
# Tumor necrosis factor (Homo sapiens), sequence (P01375 whole entry, looked up): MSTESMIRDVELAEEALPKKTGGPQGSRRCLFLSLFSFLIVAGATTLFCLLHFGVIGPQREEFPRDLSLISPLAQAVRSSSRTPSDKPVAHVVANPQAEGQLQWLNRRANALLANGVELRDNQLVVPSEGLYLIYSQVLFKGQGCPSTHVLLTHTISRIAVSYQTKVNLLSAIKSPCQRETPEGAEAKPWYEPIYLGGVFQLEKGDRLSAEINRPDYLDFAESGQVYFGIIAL
# Glucocorticoid receptor (Homo sapiens), sequence (P04150 whole entry, looked up): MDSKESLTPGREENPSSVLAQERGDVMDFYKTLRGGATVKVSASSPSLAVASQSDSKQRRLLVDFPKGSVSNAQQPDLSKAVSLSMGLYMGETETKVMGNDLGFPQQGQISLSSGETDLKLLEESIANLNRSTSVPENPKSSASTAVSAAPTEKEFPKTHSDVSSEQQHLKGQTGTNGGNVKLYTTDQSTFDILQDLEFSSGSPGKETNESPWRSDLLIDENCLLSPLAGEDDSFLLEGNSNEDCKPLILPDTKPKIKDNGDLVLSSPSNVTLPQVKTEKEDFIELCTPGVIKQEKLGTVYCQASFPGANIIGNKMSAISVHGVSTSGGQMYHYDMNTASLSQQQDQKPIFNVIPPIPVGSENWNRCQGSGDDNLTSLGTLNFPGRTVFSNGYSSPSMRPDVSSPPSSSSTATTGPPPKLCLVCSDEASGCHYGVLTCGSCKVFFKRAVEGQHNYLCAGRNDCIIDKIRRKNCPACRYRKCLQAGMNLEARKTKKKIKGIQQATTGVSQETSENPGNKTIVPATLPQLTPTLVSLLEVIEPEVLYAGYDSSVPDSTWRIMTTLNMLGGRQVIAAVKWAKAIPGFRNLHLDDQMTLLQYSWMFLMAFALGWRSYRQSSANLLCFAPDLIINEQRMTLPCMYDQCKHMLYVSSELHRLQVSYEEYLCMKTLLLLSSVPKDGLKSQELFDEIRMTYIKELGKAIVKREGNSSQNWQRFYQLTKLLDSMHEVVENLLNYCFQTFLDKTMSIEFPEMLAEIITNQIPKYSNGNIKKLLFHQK
SMILES,Potency [1] [µM],Potency [2] [µM],Potency [3],Potency [4],Potency [5],Potency [6],Potency [7],Potency [8],Potency [9],Potency [10],Potency [11],Potency [12],Potency [13],Potency [14],Potency [15],Potency [16],Potency [17],Potency [18]
CCCCCCCCC1CO1 (stereo not given),> 92,> 92,inactive,inactive,inactive,inactive,inactive,inactive,inactive,inactive,inactive,,,,,,,
Cc1ccccc1OCC1CO1 (stereo not given),,,inactive,inactive,inactive,inactive,inactive,,inactive,inactive,inactive,inactive,inactive,inactive,inactive,inactive,,
CC(/C=C/C=C(C)/C=C/C(=O)O)=C\C=C\C=C(C)\C=C\C=C(C)\C=C\C(=O)O,> 92,,inactive,inactive,,inactive,,inactive,inactive,inactive,,inactive,inactive,,inactive,,inactive,
CCCCC(CC)COCCCN (stereo not given),> 92,,inactive,inactive,,inactive,inactive,inactive,inactive,,,inactive,inactive,inactive,inactive,inactive,,
Nc1ccccc1O,> 92,> 92,inactive,,,inactive,inactive,,,,inactive,inactive,inactive,,inactive,inactive,inactive,
CC(=O)OCc1ccc2c(c1)OCO2,> 92,> 92,,inactive,inactive,inactive,,inactive,inactive,inactive,,inactive,,inactive,,inactive,inactive,inactive
O=C1OC(=O)c2ccccc21,> 92,,inactive,inactive,inactive,,inactive,inactive,inactive,inactive,,inactive,,inactive,inactive,inactive,inactive,inactive
Nc1cc([N+](=O)[O-])ccc1O,,> 92,,inactive,,inactive,inactive,,,inactive,,,,inactive,,,,
Brc1cc(Oc2cc(Br)c(Br)c(Br)c2Br)c(Br)c(Br)c1Br,> 92,,inactive,inactive,inactive,,inactive,inactive,,inactive,,,,,,inactive,,
CCCC(=O)OC(=O)CCC,,> 92,inactive,,inactive,inactive,,inactive,,,,,inactive,,,inactive,,
O=C(Cl)c1ccc([N+](=O)[O-])cc1,,,inactive,inactive,,,inactive,,,inactive,,inactive,,,inactive,inactive,,inactive
CN(C)c1ccc(Cc2ccc(N(C)C)cc2)cc1,> 92,> 92,,,,,,,inactive,inactive,,inactive,,inactive,,,,
Cc1ccc(S(N)(=O)=O)cc1,> 92,,inactive,inactive,,,inactive,inactive,inactive,inactive,inactive,inactive,,,,,inactive,
C=CC(=O)CC,> 92,,inactive,inactive,inactive,inactive,inactive,inactive,inactive,,,inactive,inactive,inactive,,inactive,inactive,inactive
CC(C)COC(=O)COc1cc(Cl)c(Cl)cc1Cl,,> 92,inactive,,inactive,,,inactive,,,,,,inactive,inactive,,,
CCOc1ccc2nc(N)sc2c1,> 92,,inactive,inactive,,inactive,inactive,inactive,,inactive,,inactive,,inactive,inactive,,,
Brc1ccc(-c2ccccc2)cc1,> 92,,,inactive,inactive,,inactive,inactive,,inactive,inactive,inactive,inactive,,,,inactive,
O=CC(=O)c1ccccc1,> 92,> 92,inactive,inactive,inactive,,,,,inactive,inactive,,,,inactive,inactive,,inactive

SMILES,Potency [1] [µM],Potency [2] [µM],Potency [3],Potency [4],Potency [5],Potency [6],Potency [7],Potency [8],Potency [9],Potency [10],Potency [11],Potency [12],Potency [13],Potency [14],Potency [15],Potency [16],Potency [17],Potency [18]
O=C(OCC1CO1)C1CCCCC1C(=O)OCC1CO1 (stereo not given),,,,,inactive,50.1 µM (active),,,,inactive,,,,,,inactive,,inactive
Nc1ccc(-c2ccc(N)c(O)c2)cc1O,,> 92,,,,,inactive,inactive,,,,,,inactive,,,,
c1ccc2ncccc2c1,> 92,> 92,inactive,,,,,inactive,,inactive,,inactive,,,inactive,inactive,,inactive
c1cc2c3c(c1)ccc1cccc(c13)C2,> 92,> 92,inactive,,inactive,,inactive,,,,,inactive,,inactive,,,,inactive
CCNC(=S)NCC,> 92,,inactive,inactive,inactive,inactive,inactive,,,,inactive,inactive,,inactive,inactive,inactive,,inactive
C=C(C#N)C(=O)OCC,> 92,> 92,inactive,inactive,,,inactive,inactive,,inactive,,,,inactive,,inactive,,
CCCCC(CC)COC(=O)COc1ccc(Cl)cc1Cl (stereo not given),> 92,> 92,inactive,,inactive,,,inactive,,inactive,,inactive,,,inactive,inactive,inactive,inactive
Cc1ccc2ccc3cccc4ccc1c2c34,> 92,> 92,,,,inactive,inactive,inactive,44.7 µM (active),inactive,,,inactive,inactive,inactive,,,
Cc1ccc(O)c(N)c1,> 92,,,,,50.1 µM (active),,,inactive,,,,,,inactive,inactive,,
O=[N+]([O-])c1cc(Cl)c(Cl)c(Cl)c1Cl,,,,inactive,inactive,,,,,,,25.1 µM (active),,inactive,,inactive,inactive,inactive
NC(=O)Nc1nc2ccccc2[nH]1,> 92,> 92,,,,inactive,,inactive,inactive,,inactive,inactive,inactive,inactive,inactive,inactive,,inactive
O=[N+]([O-])c1ccc(F)cc1F,,> 92,inactive,inactive,inactive,,inactive,inactive,,,,,inactive,inactive,inactive,,inactive,inactive
Clc1nc2ccccc2nc1Cl,,> 92,,inactive,inactive,,inactive,inactive,,inactive,inactive,inactive,,inactive,inactive,,,
Oc1ccc(O)c2c(O)cccc12,,,,,,,,,,,,inactive,,inactive,inactive,,,
CC(C)S,> 92,> 92,,inactive,,inactive,,inactive,,inactive,inactive,inactive,,inactive,inactive,,,inactive
O=C(O)c1ccc([N+](=O)[O-])cc1,> 92,,,,,inactive,,,inactive,inactive,,,,inactive,,,,
NC(=O)c1ccc([N+](=O)[O-])cc1,,> 92,,,inactive,,,inactive,,inactive,inactive,,inactive,inactive,,,inactive,
